Most compounds without a hit are left out; they make up all but 1.3% or so of the library.
LYPLA2 counter: blocks human lysophospholipase 2, a PME1 counter-screen | O95372 | recombinant LYPLA2, FP-Rh probe fluorescence polarization | inhibition, % at 5.9 µM | 320,000 tested, 0.38% active;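 active = inhibition above the screen-wide mean plus 3 SD, limit set per campaign, cut at about 26% in these data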;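 also: 0% = LYPLA2 with DMSO and 100% = wells lacking LYPLA2 enzyme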
LYPLA1 counter: counter-screen for PME1 inhibitors: inhibitors of human LYPLA1; O75608; recombinant LYPLA1, FP-Rh probe fluorescence polarization; inhibition, % at 5.9 µM; 320,000 tested, 0.16% active; AID 2174;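 active = inhibition above the mean of all tested compounds plus 3 SD, set per campaign, cut at about 14% in these data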;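 also: inhibitors block serine hydrolase probe labeling of LYPLA1 so polarization falls; 0% = enzyme with DMSO and 100% = wells lacking LYPLA1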
Target sequence (O75608 whole entry, looked up): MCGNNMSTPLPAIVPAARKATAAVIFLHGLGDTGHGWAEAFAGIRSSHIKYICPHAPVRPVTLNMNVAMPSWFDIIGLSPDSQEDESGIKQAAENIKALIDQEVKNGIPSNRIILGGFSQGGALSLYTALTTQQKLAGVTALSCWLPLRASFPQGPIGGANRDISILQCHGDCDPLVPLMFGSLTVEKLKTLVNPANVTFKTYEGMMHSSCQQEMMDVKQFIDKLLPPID
PREPL inhibitor: human PREPL enzyme inhibition. Q4J6C6. recombinant PREPL, fluorescence polarization activity-based probe. inhibition, % at 5.96 µM. 320,000 tested, 0.68% active. AID 2751; in the data active = inhibition above about 43%;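 also: 0% = enzyme with DMSO and 100% = wells lacking enzyme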
Fam108B inh: counter-screen for RBBP9 inhibitors: inhibitors of mouse Fam108B | inhibition, % at 9.51 µM | AID 1947 | 300,000 tested, 0.33% active | recombinant Fam108B, FP-Rh probe fluorescence polarization;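 active = inhibition above the screen mean inhibition plus 3 SD, computed separately per campaign, cut at about 18% in these data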;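 also: inhibitors lower polarization as less probe binds the enzyme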
PME-1 inh: blocks human protein phosphatase methylesterase 1. inhibition, % at 5.9 µM. recombinant PME-1, FP-Rh probe fluorescence polarization. 320,000 tested, 0.53% active;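 active = inhibition above the campaign mean of all compounds plus 3 SD, cut at about 26% in these data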;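 also: competitive labeling of PME-1 active site by serine hydrolase directed probe; 0% = PME-1 with DMSO and 100% = wells lacking PME-1 enzyme; inhibitors block probe labeling so polarization falls and inhibition rises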
Target sequence (Q9Y570 whole entry, looked up): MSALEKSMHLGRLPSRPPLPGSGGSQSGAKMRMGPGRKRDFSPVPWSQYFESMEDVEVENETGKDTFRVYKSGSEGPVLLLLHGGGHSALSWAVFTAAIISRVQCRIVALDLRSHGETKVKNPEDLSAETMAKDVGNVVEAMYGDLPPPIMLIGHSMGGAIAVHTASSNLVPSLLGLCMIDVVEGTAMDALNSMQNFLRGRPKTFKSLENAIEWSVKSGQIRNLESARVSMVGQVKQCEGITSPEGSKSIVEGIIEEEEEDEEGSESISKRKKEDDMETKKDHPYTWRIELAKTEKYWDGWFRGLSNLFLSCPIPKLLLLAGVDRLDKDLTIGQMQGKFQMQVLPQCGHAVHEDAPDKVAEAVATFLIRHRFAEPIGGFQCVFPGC
LYPLA2 conf: LYPLA2 (human) inhibition, confirmation counter-screen. shares compounds with LYPLA2 counter. recombinant LYPLA2, FP-Rh probe fluorescence polarization. inhibition, % at 5.9 µM. 1,100 tested, 72% active;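 active = mean inhibition across replicates above the hit cutoff set in the primary screen, cut at about 26% in these data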;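 also: blocked labeling of the enzyme by serine hydrolase FP-Rh probe lowers polarization; 0% = enzyme with DMSO and 100% = wells lacking LYPLA2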
LYPLA2 gel ABPP: LYPLA2 (human) inhibition, late stage results; shares compounds with LYPLA2 counter; rhLYPLA2 in mouse brain proteome, gel ABPP FP-Rh; inhibition, % at 20 µM; 150 tested, 30% active; AID 652029;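 active = inhibition of LYPLA2 enzyme probe labeling above about 50%, limit read from the data; inactive = inhibition below that limit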;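 also: loss of FP-Rh probe labeling of the LYPLA2 gel band measured as band density; 0% = DMSO only control band and 100% = blank gel background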
Starred values were filed as active, the others as inactive; x = no result given.

SMILES | LYPLA2 counter | LYPLA1 counter | PREPL inhibitor | Fam108B inh | PME-1 inh | LYPLA2 conf | others
CCc1ccc(OCCn2cccn2)cc1 | 1 | 1 | -11 | 2 | 5 | x
C=CCn1c(SCC(=O)OCC)nc2cc(C(=O)NCc3ccco3)ccc2c1=O | -13 | -8 | 11 | -1 | 2 | x
CC1CN(C(=O)CCC(=O)N2CCN(c3cccc(C(F)(F)F)c3)CC2)c2ccccc2O1 (centres undefined) | 59* | 12 | 12 | 4 | 6 | 59* | LYPLA2 gel ABPP=44
OC1(C(F)(F)F)CC(c2ccc3ccccc3c2)=NO1 (centres undefined) | -3 | -3 | -14 | 1 | 2 | x
CC(C)c1ccc(NC(=O)c2ccc3c(c2)C(=O)N(Cc2cccnc2)C3=O)cc1 | 51* | -1 | 9 | -4 | 8 | 53* | LYPLA2 gel ABPP=26
CCOC(=O)C1CCN(C(=O)CNC(=O)Cn2c(C)cc3ccccc3c2=O)CC1 | 29* | 2 | 0 | 2 | 2 | 19
Cc1cc(C)cc(N=Cc2[nH]c3ccc(Br)c(Cl)c3c2O)c1 | -18 | -8 | 4 | -2 | 0 | x
COc1cc(/C=N\NC(=O)c2ccccc2F)ccc1Oc1ccc([N+](=O)[O-])cn1 | 31* | -2 | -51 | 0 | 3 | 23
Cc1c(C)c2c(OCC(=O)N3CCC(C(=O)O)CC3)cc3c(c2oc1=O)CCC(C)(C)O3 | 6 | -1 | 6 | 2 | -1 | x
Fc1cccc(Nc2nc3ccccc3n3nnnc23)c1 | -2 | -8 | -7 | -9 | 7 | x
COC(=O)N/N=C/c1ccc(Oc2ccccc2)cc1 | 0 | -5 | 8 | -3 | 1 | x
O=C(O)c1cccnc1SCc1ccc([N+](=O)[O-])cc1 | -3 | -2 | -1 | 1 | 0 | x
O=C(Nc1ccc2oc(-c3ccncc3)nc2c1)c1ccc2c(c1)OCCO2 | 28* | 9 | 19 | -10 | -9 | 24
C#CCn1c(=NC(=O)CN2C(=O)CCC2=O)sc2cc(S(N)(=O)=O)ccc21 | 32* | -3 | 0 | -1 | 1 | 47*
CSCCC(NC(=O)COc1ccccc1)C(=O)N1CCOCC1 (centres undefined) | 10 | 2 | 1 | x | 2 | x
Cc1nc([N+](=O)[O-])cn1CC(=O)Nc1ccc(F)c(Cl)c1 | 45* | -1 | -21 | 1 | -6 | 59* | LYPLA2 gel ABPP=70*
CC(C)(C)c1ccc(C(=O)N2CCC(C(=O)NC3CCCCCC3)CC2)cc1 | 48* | 0 | -2 | 0 | 1 | 54* | LYPLA2 gel ABPP=20
O=[N+]([O-])c1c(Nc2cccc(O)c2)cc(Cl)c2nonc12 | 47* | 0 | 17 | 2 | 13 | 51*
Cc1cc(Oc2cc(N)cc([N+](=O)[O-])c2)ccc1Cl | 42* | 5 | 28 | -1 | 11 | 39*
CCOC(=O)CNC(=O)Cn1c(C)cc2ccccc2c1=O | 1 | 0 | -1 | -4 | 2 | x
O=C(C1=C[C@@H](c2ccccc2)C[C@@H](OCc2ccc(CO)cc2)O1)N1CCOCC1 | -4 | 0 | 29 | -2 | 2 | x
O=C(/C=C/NCc1cccnc1)c1ccc(-c2ccccc2)cc1 | -8 | -6 | 6 | 2 | 1 | x
O=C(c1ccc(N2CCN(C(=O)c3cccc(F)c3)CC2)cc1)c1cccc(F)c1 | 43* | 6 | 16 | 3 | 5 | 29*
Cc1ccc(C)c(NC(=S)N2CCC(NC(=O)c3ccccc3)CC2)c1 | 2 | 1 | 0 | 1 | -4 | x
Cc1cccn2c(Nc3ccccc3)c(-c3ccccn3)nc12 | 6 | 5 | -13 | 8 | 1 | x
SMILES | LYPLA2 counter | LYPLA1 counter | PREPL inhibitor | Fam108B inh | PME-1 inh | LYPLA2 conf | others
COc1ccc(CCNC(=O)COC(=O)C2CC2)cc1OC | x | x | 4 | x | x | x
O=C1CC(N2CCC(c3nc4ccccc4o3)CC2)C(=O)N1c1ccc(Cl)c(C(F)(F)F)c1 (centres undefined) | 27* | -1 | 17 | 2 | -4 | 33*
O=C(C1CCC(CNS(=O)(=O)c2cccc3nsnc23)CC1)N1CC=C(c2ccccc2)CC1 (centres undefined) | 42* | 1 | 18 | 1 | 0 | 41*
O=C(COc1ccccc1)Nc1ccc(N2CCN(C(=O)c3ccco3)CC2)cc1 | 1 | -2 | 42 | 0 | -7 | x
COc1cccc(-n2c(SCC(N)=O)nc3c([nH]c4ccccc43)c2=O)c1 | 174* | 2 | 0 | 0 | 4 | 1
Cc1c(C#N)c(=O)c(-[n+]2ccccc2)c([S-])n1-c1ccc(Cl)cc1 | -8 | -6 | 12 | -6 | -6 | x
CCOC(=O)CSc1nnc(CCCCCN2C(=O)c3cccc4cccc(c34)C2=O)o1 | 4 | 0 | 13 | 0 | -9 | x
CC(=O)c1ccc(N2CCN(c3ccc(S(=O)(=O)NCCN(C)C)cc3[N+](=O)[O-])CC2)cc1 | 28* | 4 | 26 | 3 | 2 | 31*
CN(Cc1nc(-c2ccncc2)no1)S(=O)(=O)c1ccc(Cl)cc1 | 28* | 2 | -3 | 2 | -1 | 30*
COc1ccc(N2CCN(C(=O)c3cc4cc(Cl)ccc4[nH]3)CC2)cc1 | 37* | 5 | 28 | 8 | 0 | 50*
COC(=O)CCC(=O)OC1(C)C(=O)C2=CN(c3ccc(OC)cc3)C(c3ccc(OC)cc3)=CC2=C(Br)C1=O (centres undefined) | -2 | 0 | 37 | 5 | 8 | x
O=C(Nc1ccc(S(=O)(=O)N2CCCC2)cc1)c1c(F)cccc1F | 28* | -1 | 13 | -2 | 7 | 0
Cc1[nH]c2ccc(C(=O)NCCCN3CCCCC3)cc2c1C | -1 | 0 | 12 | 0 | -4 | x
CN(CC(=O)Nc1cccc(F)c1)C(=O)CC1CCCCC1 | 3 | 0 | 8 | -4 | 3 | x
COc1ccc(NC(=O)c2cc(F)c(F)cc2Cl)cc1Cl | 28* | 3 | 1 | -1 | 2 | 20
CC(=O)NC1=C(N(C)C2CCS(=O)(=O)C2)C(=O)c2ccccc2C1=O (centres undefined) | -2 | 0 | 0 | 2 | 3 | x
O=C(Nc1cccc(Oc2ccc(C(=O)O)c(C(=O)O)c2)c1)c1ccc(-c2ccccc2)cc1 | 54* | -1 | -9 | -15 | -21 | 40*
O=C(NC12CC3CC(CC(C3)C1)C2)c1cccnc1Cl | 4 | 0 | -2 | 5 | -7 | x
Cc1cc(C)c2[nH]c(O)c(N=Nc3ccc(C(=O)O)cc3)c2c1 | 2 | 3 | 0 | 0 | 5 | x
CCCN(C(=O)c1ccco1)c1nnc(-c2ccccc2C)s1 | -8 | -4 | 3 | -2 | 1 | x
CC(=O)c1ccc(N2CCN(c3ccc(S(=O)(=O)NCCCN(C)C)cc3[N+](=O)[O-])CC2)cc1 | 26* | 10 | 21 | -3 | -5 | 19
CC1CCN(C(=O)c2[nH]cnc2C(=O)N[C@@H](C)c2ccccc2)CC1 | 4 | 0 | 7 | x | -5 | x
COc1cccc(N2CCN(S(=O)(=O)c3ccc(-c4coc(C)n4)cc3)CC2)c1 | 2 | 1 | 9 | 3 | -1 | x

From PubChem BioAssay
